The nature of assay [1]: inhibitors of TNFa-induced NFkB p65 translocation, primary screen, imaging, HUVEC, MLSMR starter and 10KST1 sets (AID 438;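 active = inhibition above 20% together with a positive visual image hit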;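 note: compound added about 3h40 before a 20 min TNFalpha stimulation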;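 for inhibition: signal is the nuclear over cytoplasmic p65 intensity ratio per well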). The settings on record: HUVEC TNFa-induced p65 nuclear translocation; cell count: measured here: nuclei count (cytotoxicity indicator), at 2.08 µM unless noted; inhibition: at 2 µM, stronger effect = higher value unless noted.
Assay [2] is described as follows: inhibitors of mutant huntingtin aggregation, primary screen, imaging, exon1htt(103Q)mCFP cells, high-content imaging (AID 483;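 active = visual image review flags a hit and inhibition of aggregation exceeds 20%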;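 note: compound exposure lasted 3 days before fixation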;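 for nuclei count: percent of the per-plate median nuclei count of sample wells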). The conditions noted are these: exon1htt(103Q)mCFP cell line, aggregate imaging, at 2 µM; inhibition of aggregation: stronger effect = higher value; nuclei count: measured here: cell count, toxicity.
Assay [3] is described as follows: inhibitors of E-selectin induction by TNFa, primary screen, imaging, HUVEC, immunofluorescence, MLSMR starter and 10KST1 sets (AID 487;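 active = visually confirmed hit in the image check and inhibition above 20%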;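 for inhibition: signal is fraction of cell area covered by stained E-selectin grains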;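 for nuclei count: 100% = median nuclei count of all wells on the same plate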). The settings on record: HUVEC TNFalpha-induced E-selectin immunofluorescence imaging, at 2 µM; inhibition: stronger effect = higher value; nuclei count: measured here: cell number, toxicity.
For assay [4], the target named is Voltage-gated potassium channel subunit beta-2 (Rattus norvegicus) (UniProt P62483). Put plainly: KvBeta enzyme negative modulators, primary screen, biochemical, NADPH fluorescence (AID 622;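 active = fluorescence slope higher than the sample average by over 3 SD, cut at about -0.22 in these data, passing the limit was not always enough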;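 note: slope of raw intensity against log time taken from 70 to 1610 s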). The conditions noted are these: recombinant KvBeta, 4-cyanobenzaldehyde reduction, at 10 µM, stronger effect = higher value.
For assay [5] the target is unchanged. Put plainly: KvBeta positive modulators, primary screen, biochemical, NADPH fluorescence (AID 623;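 active = NADPH fluorescence slope more negative than the mean of all samples by about 3 SD, 99.7% confidence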;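 note: fluorescence intensity change per second fitted from 20 to 320 s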). The conditions noted are these: Recombinant KvBeta, NADPH fluorescence decrease slope, 10 min; at 10 µM; stronger effect = lower value.
Assay [6] addresses Alpha-2C adrenergic receptor (Homo sapiens) (UniProt P18825). Put plainly: modulators of alpha2C/GIRK thallium flux, primary screen, cell-based, HEK293 alpha2C/GIRK1/2 (AID 624).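 Note: slope of fluorescence ratio to pre-addition baseline per second over 15 to 24 s.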 The conditions noted are these: thallium flux BTC fluorescence, at 10 µM, actives lie on both sides.
Assay [7] can be described thus: inhibitors of Sendai virus-induced IRF3 signaling, primary screen, TLR/RLR signaling modifier project, cell-based, Sendai virus stimulus, luciferase, 10K MLSCN set (AID 602276;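 active = inhibition at or above 50% at 10 µM; inactive = inhibition below 50%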;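 note: firefly luciferase from ISG56 promoter only with Renilla not read in this screen; 0% = Sendai virus plus DMSO and 100% = medium plus DMSO without virus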). The settings on record: HEK293 RL24 IRF3 luciferase reporter, at 10 µM, stronger effect = higher value.
Assay [8] is described as follows: inhibitors of poly I:C-induced TLR3 signaling, primary screen, cell-based, poly I:C stimulus, luciferase, 10K MLSCN set (AID 602277;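 active = inhibition of the reporter signal at or above 50%; inactive = inhibition below 50%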). The settings on record: HEK293-TLR3 RL24 IRF3 luciferase reporter, at 10 µM, stronger effect = higher value.

From PubChem BioAssay come the findings set out here.

Calls of active or inactive are those of the source.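 Rule for the calls, unless noted: active = fluorescence slope after compound addition differing from the mean of all screened samples at 99.7% confidence, in either direction; inactive = the rest.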

Sequence of Alpha-2C adrenergic receptor (Homo sapiens) (P18825 whole entry, looked up): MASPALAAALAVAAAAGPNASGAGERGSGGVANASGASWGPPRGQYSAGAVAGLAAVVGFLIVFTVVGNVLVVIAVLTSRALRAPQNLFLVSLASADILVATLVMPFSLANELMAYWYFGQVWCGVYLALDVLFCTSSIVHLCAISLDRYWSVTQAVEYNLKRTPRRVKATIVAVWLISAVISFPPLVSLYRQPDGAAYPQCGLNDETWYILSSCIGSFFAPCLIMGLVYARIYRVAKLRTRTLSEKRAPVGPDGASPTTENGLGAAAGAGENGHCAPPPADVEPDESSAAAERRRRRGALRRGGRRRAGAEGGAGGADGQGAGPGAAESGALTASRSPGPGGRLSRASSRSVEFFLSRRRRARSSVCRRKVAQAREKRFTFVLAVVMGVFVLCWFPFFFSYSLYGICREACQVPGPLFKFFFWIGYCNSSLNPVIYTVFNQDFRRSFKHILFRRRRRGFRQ
Sequence of Voltage-gated potassium channel subunit beta-2 (Rattus norvegicus) (P62483 whole entry, looked up): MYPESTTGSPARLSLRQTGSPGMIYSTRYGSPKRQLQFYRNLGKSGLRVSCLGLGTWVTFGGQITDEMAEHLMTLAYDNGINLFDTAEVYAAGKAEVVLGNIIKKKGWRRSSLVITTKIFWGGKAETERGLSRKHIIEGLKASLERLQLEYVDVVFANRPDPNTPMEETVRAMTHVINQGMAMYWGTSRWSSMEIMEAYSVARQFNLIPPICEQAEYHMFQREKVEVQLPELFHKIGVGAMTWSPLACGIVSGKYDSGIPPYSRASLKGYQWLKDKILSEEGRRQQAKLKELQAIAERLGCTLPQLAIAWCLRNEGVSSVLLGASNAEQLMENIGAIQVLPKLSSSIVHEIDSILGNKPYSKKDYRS

Regarding `O=C(Cn1ncc2c3ccccc3n(Cc3ccc(F)cc3)c2c1=O)N1CCC2(CC1)OCCO2`, in assay [1], the cell count is 454. Moreover, the inhibition was 2.9% (inactive) in assay [1], -167% (inactive) in assay [3], 7.71% (inactive) in assay [7] and 2.33% (inactive) in assay [8]. For the same compound, in assay [2], the inhibition of aggregation is -17.5% (inactive). In addition, the results for the nuclei count in assay [2] and in assay [3] were 74.9% and 130%, respectively. Also, in assay [4], the fluorescence slope is -0.295 (inactive). For the same compound, the NADPH fluorescence slope in assay [5] is -5.2e-05 (inactive). In assay [6], the slope is 0.00589 (inactive).
In the case of `CC1(C)C(c2ccccc2)=NC(c2cccnc2)N1O` (stereo not drawn), the cell count in assay [1] stood at 309. For the same compound, the inhibition in assay [1] is 8.2% (inactive); in assay [3], 17.6% (inactive); in assay [7], 14.6% (inactive); in assay [8], 25.5% (inactive). Moreover, the inhibition of aggregation in assay [2] is -17.9% (inactive). Also, the nuclei count in assay [2] was found to be 108%; in assay [3] it was 99.6%. Also, the fluorescence slope in assay [4] was -0.495 (inactive). For the same compound, the NADPH fluorescence slope in assay [5] was -6.7e-05 (inactive). In addition, the slope in assay [6] is 0.00634 (inactive).
Turning to `CCOP(=S)(OCC)c1ccc(N(C)C)cc1`, in assay [1], the cell count is 670. Also, the inhibition in assay [1] was -1% (inactive); in assay [3], -113% (inactive); in assay [7], -17.4% (inactive); in assay [8], -4.41% (inactive). For the same compound, the inhibition of aggregation in assay [2] was 18.4% (inactive). Further, the nuclei count is 68.7% in assay [2] and 117% in assay [3]. In addition, the fluorescence slope in assay [4] is -0.572 (inactive). The NADPH fluorescence slope in assay [5] was 3.8e-05 (inactive). In assay [6], the slope is 0.00443 (inactive).
`CCCNC(=O)c1c(N)n(Cc2ccc3c(c2)OCO3)c2nc3ccccc3nc12` registered a cell count in assay [1] of 699. In addition, the inhibition in assay [1] was -14.7% (inactive); in assay [3] it was -9.2% (inactive); in assay [7], 19.3% (inactive); in assay [8], 24.3% (inactive). In assay [2], the inhibition of aggregation was -5.3% (inactive). The nuclei count in assay [2] was determined as 104%; in assay [3], 107%. Besides, the fluorescence slope in assay [4] was -0.559 (inactive). Further, in assay [5], the NADPH fluorescence slope was -2.1e-05 (inactive). The slope in assay [6] was 0.00324 (inactive).
Take `Cc1ccc(C)c(NC(=O)CSc2nnc([C@@H](N)Cc3c[nH]c4ccccc34)o2)c1`: in assay [1], the cell count amounted to 282. Further, the inhibition in assay [1] is 9.5% (inactive); in assay [3] it was -8.3% (inactive); in assay [7], 9.6% (inactive); in assay [8] it was 24.2% (inactive). Also, the inhibition of aggregation in assay [2] was -6.6% (inactive). Further, the results for the nuclei count in assay [2] and in assay [3] were 103% and 92.8%, respectively. In assay [4], the fluorescence slope was -0.428 (inactive). In addition, the NADPH fluorescence slope in assay [5] was -1.2e-05 (inactive). The slope in assay [6] is 0.00513 (inactive).
Consider `CC#CP(=O)(OCC)C(O)(c1ccccc1)C(F)(F)F` (stereo not drawn), for which the cell count in assay [1] turned out to be 621. The inhibition in assay [1] was 12.5% (inactive); in assay [3], -29.4% (inactive); in assay [7], 15% (inactive); in assay [8] it was 23.4% (inactive). Further, in assay [2], the inhibition of aggregation was 4.9% (inactive). Besides, the nuclei count came out at 90.8% in assay [2] and 110% in assay [3]. The fluorescence slope in assay [4] is -0.621 (inactive). Besides, the NADPH fluorescence slope in assay [5] is 5.6e-07 (inactive). Besides, the slope in assay [6] was 0.0037 (inactive).
`Cc1ccccc1NC1=NCCCS1` gave a cell count in assay [1] of 457. For the same compound, the inhibition in assay [1] is -10.3% (inactive); in assay [3], 67.8% (inactive); in assay [7], 0.817% (inactive); in assay [8], 19% (inactive). Moreover, the inhibition of aggregation in assay [2] was 29.9% (active). For the same compound, the nuclei count in assay [2] stood at 83.1%; in assay [3] it was 74.1%. In assay [4], the fluorescence slope is -0.357 (inactive). Further, the NADPH fluorescence slope in assay [5] was -3.1e-05 (inactive). The slope in assay [6] is 0.00361 (inactive).
`Cc1ccc(-c2nc(CS(=O)CC(=O)N3CCC4(CC3)OCCO4)c(C)o2)cc1` (stereo not drawn) yielded a cell count in assay [1] of 704. Besides, the inhibition was -30.6% (inactive) in assay [1], -4.2% (inactive) in assay [3], 16.5% (inactive) in assay [7] and 19.1% (inactive) in assay [8]. In addition, the inhibition of aggregation in assay [2] was -2.4% (inactive). In addition, the values for the nuclei count in assay [2] and in assay [3] were 99.4% and 101%, respectively. Also, the fluorescence slope in assay [4] is -0.62 (inactive). Further, the NADPH fluorescence slope in assay [5] is -2.5e-05 (inactive). Besides, in assay [6], the slope is 0.00606 (inactive).
